Measurements from PubChem BioAssay (NCATS).
Results filed as inconclusive are left out. The source made the active and inactive calls. Calls come from the whole dose curve; as a rule, active = well fitted inhibition curve with a large enough effect; inconclusive = small, poorly fitted or top-dose-only effect; inactive = flat fitted curve, though single readings scatter.

Key:
Test in all cases: qHTS profiling for inhibitors of Plasmodium falciparum proliferation (AID 504749); note: nearly all actives have a fitted effect of over 60% in size
Conditions in all cases: P. falciparum in erythrocytes, SYBR Green DNA, 72 h; series mostly up to 28.7 µM
DIV30 = system: DIV30
Summary of the method: (§1)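 Readout was DNA-dye fluorescence from lysed cultures, ex 485/em 535 nm. Parasitized red cells had grown 72 h with compound; data scaled between 0.29 uM artemisinin and DMSO wells and corrected using vehicle-only plates.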

Dd2 = system: Dd2
Summary of the method: as §1

ECU = system: ECU
Summary of the method: as §1

FAB9 = system: FAB9
Summary of the method: as §1

GB4 = system: GB4
Summary of the method: as §1

HB3 = system: HB3
Summary of the method: as §1

ICS = system: ICS
Summary of the method: as §1

JCK = system: JCK
Summary of the method: as §1

N140 = system: N140
Summary of the method: as §1

P93_24 = system: P93_24
Summary of the method: as §1

P94_40 = system: P94_40
Summary of the method: as §1

PAD = system: PAD
Summary of the method: as §1

PC15 = system: PC15
Summary of the method: as §1

PC26 = system: PC26
Summary of the method: as §1

PC49 = system: PC49
Summary of the method: as §1

SC27B = system: SC27B
Summary of the method: as §1

TAB109 = system: TAB109
Summary of the method: as §1

TAB113 = system: TAB113
Summary of the method: as §1

TAB165 = system: TAB165
Summary of the method: as §1

W2 = system: W2
Summary of the method: as §1

Measured: Potency
Potency is the fitted concentration of half-maximal effect.

C[N+](C)(C)CCOC(N)=O
inactive: DIV30 | Dd2 | ECU | FAB9 | GB4 | HB3 | ICS | JCK | N140 | P93_24 | P94_40 | PAD | PC15 | PC26 | PC49 | SC27B | TAB109 | TAB113 | TAB165 | W2

CCCOc1ccccc1-c1nc2n[nH]nc2c(=O)[nH]1
inactive: DIV30 | Dd2 | ECU | FAB9 | GB4 | HB3 | JCK | N140 | P93_24 | P94_40 | PAD | PC15 | PC26 | PC49 | SC27B | TAB109 | TAB113 | TAB165

CCO/C([O-])=N/c1c[n+](N2CCOCC2)no1
inactive: DIV30 | Dd2 | ECU | FAB9 | GB4 | HB3 | ICS | JCK | N140 | P93_24 | P94_40 | PAD | PC15 | PC26 | PC49 | SC27B | TAB109 | TAB113 | TAB165 | W2

CCn1cc(C(=O)O)c(=O)c2cc3c(cc21)OCO3
inactive: DIV30 | Dd2 | ECU | FAB9 | GB4 | HB3 | ICS | JCK | N140 | P93_24 | P94_40 | PAD | PC15 | PC26 | PC49 | SC27B | TAB109 | TAB113 | TAB165 | W2

Cc1scc2c1N(C(=O)CN1CCN(C)CC1)c1ccccc1NC2=O
inactive: DIV30 | Dd2 | ECU | FAB9 | GB4 | HB3 | ICS | JCK | N140 | P93_24 | P94_40 | PAD | PC15 | PC26 | PC49 | SC27B | TAB109 | TAB113 | W2

CCCCNc1c(C(=O)OCC)c(C)nc2c1cnn2CC
inactive: DIV30 | Dd2 | ECU | FAB9 | GB4 | HB3 | JCK | N140 | P93_24 | PAD | PC15 | PC26 | PC49 | SC27B | TAB109 | TAB113

OCCN1CCN(CCCN2c3ccccc3C=Cc3ccccc32)CC1
active: DIV30 6.75 µM | Dd2 4.47 µM | ECU 2.82 µM | GB4 6.75 µM | HB3 8.91 µM | ICS 4.47 µM | N140 3.55 µM | P93_24 7.94 µM | P94_40 5.01 µM | PAD 3.55 µM | PC15 2.24 µM | PC26 4.78 µM | PC49 1.41 µM | SC27B 7.94 µM | TAB109 7.94 µM | TAB113 6.31 µM | TAB165 5.62 µM | W2 1.51 µM

CN(C)CCOC(=O)COc1ccc(Cl)cc1
inactive: DIV30 | Dd2 | ECU | FAB9 | GB4 | HB3 | ICS | JCK | N140 | P93_24 | P94_40 | PAD | SC27B | TAB109 | TAB113 | TAB165 | W2

Cc1cc(C)c(/C=C2\C(=O)Nc3ccccc32)[nH]1
inactive: DIV30 | Dd2 | ECU | FAB9 | GB4 | HB3 | JCK | N140 | P93_24 | P94_40 | PAD | PC15 | PC26 | PC49 | SC27B | TAB109 | TAB113 | TAB165 | W2

CC(N=C(NC#N)Nc1ccncc1)C(C)(C)C (stereo not given)
inactive: DIV30 | Dd2 | ECU | FAB9 | GB4 | HB3 | ICS | JCK | N140 | P93_24 | P94_40 | PAD | PC15 | PC26 | PC49 | SC27B | TAB109 | TAB113 | TAB165 | W2

Cc1ccc(=O)n(-c2ccccc2)c1
inactive: DIV30 | Dd2 | ECU | FAB9 | GB4 | HB3 | ICS | JCK | N140 | P93_24 | P94_40 | PC15 | PC26 | PC49 | SC27B | TAB109 | TAB113 | TAB165 | W2

COC(=O)[C@@H](N)Cc1ccc(O)c(O)c1
inactive: DIV30 | Dd2 | ECU | FAB9 | HB3 | ICS | JCK | N140 | P93_24 | P94_40 | PAD | PC15 | PC26 | PC49 | SC27B | TAB109 | TAB165

CC(C)(Oc1ccc(CCNC(=O)c2ccc(Cl)cc2)cc1)C(=O)O
inactive: DIV30 | Dd2 | ECU | FAB9 | GB4 | HB3 | ICS | JCK | N140 | P93_24 | P94_40 | PAD | PC15 | PC49 | SC27B | TAB109 | TAB113 | TAB165 | W2

COC(=O)C1=C(C)NC(C)=C(C(=O)OC(C)(C)CN(C)CCC(c2ccccc2)c2ccccc2)C1c1cccc([N+](=O)[O-])c1 (stereo not given)
active: DIV30 4.78 µM | Dd2 2.24 µM | ECU 3.16 µM | GB4 2.13 µM | HB3 3.16 µM | ICS 2 µM | N140 2.51 µM | P93_24 2.51 µM | P94_40 2.51 µM | PAD 2.51 µM | PC15 6.31 µM | PC26 1.51 µM | SC27B 2.24 µM | TAB109 3.16 µM | TAB113 2.51 µM | TAB165 2.24 µM | W2 1.2 µM

NC(=O)N1c2ccccc2C=Cc2ccccc21
inactive: DIV30 | Dd2 | ECU | FAB9 | GB4 | HB3 | ICS | JCK | N140 | P93_24 | PAD | PC15 | PC26 | PC49 | SC27B | TAB109 | TAB113 | TAB165 | W2

Cc1ccc(S(=O)(=O)NC(=O)NN2CCCCCC2)cc1
inactive: DIV30 | Dd2 | ECU | FAB9 | GB4 | HB3 | ICS | JCK | N140 | P93_24 | PAD | PC15 | PC26 | PC49 | SC27B | TAB109 | TAB113 | TAB165 | W2

FC(F)(F)c1ccccc1-n1ccnc1
inactive: DIV30 | Dd2 | ECU | FAB9 | GB4 | HB3 | ICS | JCK | N140 | P93_24 | P94_40 | PAD | PC15 | PC26 | PC49 | SC27B | TAB109 | TAB113 | TAB165 | W2

C[n+]1cc2c3c(ccc2c2ccc4cc5c(cc4c21)OCO5)OCO3
inactive: DIV30 | Dd2 | ECU | FAB9 | HB3 | ICS | JCK | N140 | P93_24 | P94_40 | PAD | PC15 | PC49 | SC27B | TAB109 | TAB165

CCc1cccc(N(C)C(N)=Nc2cccc3ccccc23)c1
active: DIV30 7.57 µM | Dd2 3.16 µM | ECU 7.94 µM | GB4 5.36 µM | ICS 2.82 µM | PAD 4.47 µM | PC15 5.01 µM | PC26 4.26 µM | W2 0.757 µM
inactive: FAB9 | HB3

O=c1[nH]c(=O)n([C@H]2C[C@H](O)[C@@H](CO)O2)cc1Br
inactive: DIV30 | Dd2 | ECU | FAB9 | GB4 | HB3 | ICS | JCK | N140 | P93_24 | P94_40 | PAD | PC15 | PC26 | PC49 | SC27B | TAB109 | TAB113 | TAB165 | W2

COc1cc2c(cc1OC)-c1cc(=Nc3c(C)cc(C)cc3C)n(C)c(=O)n1CC2
active: DIV30 6.01 µM | Dd2 7.94 µM | ECU 5.01 µM | FAB9 3.98 µM | GB4 2.69 µM | HB3 7.08 µM | ICS 1.78 µM | JCK 5.62 µM | N140 3.16 µM | P93_24 3.55 µM | P94_40 3.98 µM | PAD 3.16 µM | PC15 10 µM | PC26 6.01 µM | PC49 3.55 µM | SC27B 2.82 µM | TAB109 4.47 µM | TAB113 3.16 µM | TAB165 2.51 µM | W2 1.9 µM

O=C(O)CN(CCOCCOCCN(CC(=O)O)CC(=O)O)CC(=O)O
inactive: DIV30 | Dd2 | ECU | FAB9 | GB4 | HB3 | ICS | JCK | N140 | P93_24 | P94_40 | PAD | PC15 | PC26 | PC49 | SC27B | TAB109 | TAB113 | TAB165 | W2

CCN(CC)CCOCCOC(=O)C1(c2ccccc2)CCCC1
active: DIV30 7.57 µM | Dd2 2.51 µM | ECU 11.2 µM | GB4 6.01 µM | HB3 12.6 µM | ICS 1.41 µM | N140 7.08 µM | P93_24 6.31 µM | P94_40 7.08 µM | PAD 8.91 µM | PC15 11.2 µM | PC26 12 µM | PC49 7.08 µM | SC27B 12.6 µM | TAB109 6.31 µM | TAB113 11.2 µM | TAB165 8.91 µM | W2 0.953 µM

COC(=O)[C@H]1[C@H]2C[C@@H]3c4[nH]c5cc(OC)ccc5c4CCN3C[C@H]2C[C@@H](OC(=O)c2cc(OC)c(OC)c(OC)c2)[C@@H]1OC
active: DIV30 1.07 µM | Dd2 12.6 µM | ECU 5.01 µM | GB4 13.5 µM | HB3 11.2 µM | ICS 3.55 µM | N140 3.98 µM | P93_24 10 µM | P94_40 7.94 µM | PAD 2 µM | PC15 11.2 µM | PC26 2.13 µM | PC49 7.94 µM | SC27B 7.08 µM | TAB109 8.91 µM | TAB113 5.62 µM | TAB165 3.98 µM | W2 3.79 µM
